According to PubChem BioAssay (NCI):
The panel holds about 79,000 compounds, 15% with a hit somewhere; the sample as a whole holds those more often. Cut-off read from the data, not from the text of the source: active = growth inhibition above about 70%; inactive = the rest.

How the values were obtained:
[1] = NCI Yeast Anticancer Drug Screen. Data for the rad50 strain (AID 155);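 note: 0% = growth of vehicle-only cultures of the same strain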; settings: S. cerevisiae rad50 strain growth inhibition; at 50.0 µM; hits give high values
Procedure, shortened: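 Relative growth inhibition (compound vs vehicle) was measured in yeast with a defined repair-gene alteration.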

[2] = NCI Yeast Anticancer Drug Screen. Data for the mec2-1 strain (AID 157); settings: S. cerevisiae mec2-1 strain, at 50.0 µM, hits give high values
Procedure, shortened: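 Growth inhibition is read against vehicle-treated controls after compound exposure of the mec2-1 yeast strain, which is defective in DNA damage repair or cell cycle control.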

[3] = NCI Yeast Anticancer Drug Screen. Data for the sgs1 mgt1 strain (AID 161);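 note: 0% = growth of cultures given vehicle only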; settings: S. cerevisiae sgs1 mgt1 strain, at 50.0 µM, hits give high values
Procedure, shortened: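 Growth of a repair-deficient yeast mutant was monitored after compound treatment and expressed as inhibition relative to vehicle-treated cultures.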

[4] = NCI Yeast Anticancer Drug Screen. Data for the cln2 rad14 strain (AID 165);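 note: 0% = growth equal to vehicle treated cultures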; settings: S. cerevisiae cln2 rad14 strain, at 50.0 µM, hits give high values
Procedure, shortened: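 Growth inhibition, relative to vehicle-treated controls, is the read-out. The test organism is a yeast strain with defined genetic alterations, cln2 rad14.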

[5] = NCI Yeast Anticancer Drug Screen. Data for the bub3 strain (AID 167); settings: S. cerevisiae bub3 mutant strain, at 50.0 µM, hits give high values
Procedure, shortened: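 Screening used yeast with an engineered genetic alteration affecting cell cycle control. Compound-exposed cultures were compared with vehicle cultures, and reduced growth was taken as inhibition.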

[6] = NCI Yeast Anticancer Drug Screen. Data for the mlh1 rad18 strain (AID 175); settings: S. cerevisiae mlh1 rad18 strain growth inhibition; at 50.0 µM; hits give high values
Procedure, shortened: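 Cells of a genetically altered yeast strain, deficient in DNA damage repair, were treated with compound. Their growth was then compared with that of vehicle-treated cultures to give inhibition.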

Measured: growth inhibition

O=C(O)/N=N\C(=O)O
inactive: [1] -36.9% | [2] -23.9% | [3] -19.4% | [4] -5.05% | [5] -26.4% | [6] -27.2%

CC(=O)c1cccc(OCC(O)CN2CCN(c3ccc(C)cc3)CC2)c1 (stereo not given)
inactive: [1] -12.3% | [2] 3.95% | [3] 4.1% | [4] -8.9% | [5] 3.15% | [6] -2.25%

O=C1CC2CCC(C1)S2
inactive: [1] -18.1% | [2] -28.6% | [3] -15.4% | [4] 16.1% | [5] -2.95% | [6] -33%

C/C(CC(C)C)=N/NC(N)=S
inactive: [1] 14.9% | [2] 0.7% | [3] 1.35% | [4] -23.1% | [5] 32.6% | [6] 30.4%

CCOc1ccccc1NC(=O)C(=O)CC(=O)c1sc(Nc2nnc(-c3ccc(Cl)c(Cl)c3)o2)nc1C
inactive: [1] 20.5% | [2] -11.6% | [3] 21.1% | [4] 21.4% | [5] 31.4% | [6] 17.8%

O=C(O)/C=C/S(=O)(=O)Cc1ccccc1
inactive: [1] 8.7% | [2] -6.4% | [3] 2.7% | [4] -27.3% | [5] 7.5% | [6] 6.75%

O=C(O)c1cc(Nc2nc(Cl)nc(Cl)n2)ccc1-c1c2ccc(=O)cc-2oc2cc(O)ccc12
inactive: [1] 37.2% | [2] 21.3% | [3] 22.7% | [4] 10% | [5] -1.15% | [6] 49.5%

CCNC(=O)OC1C=CS(=O)(=O)C1 (stereo not given)
inactive: [1] 5.25% | [2] -9.45% | [3] -0.45% | [4] -5.55% | [5] 7.95% | [6] -10.2%

O=C(O)/C=C/C(=O)Nc1cc(Cl)cc2c1-c1c(Cl)cc(Cl)cc1C2=O
inactive: [1] 30.9% | [2] 8.95% | [3] 31.6% | [4] -52.6% | [5] -4% | [6] 4.25%

COc1cc(NCCCCCNC(C)C)c2ncccc2c1
inactive: [1] 48.9% | [2] 20.2% | [3] 35.3% | [4] 27.9% | [5] 35.6% | [6] 54%

CN(Cc1ccccc1)C(=O)c1ccc(C(=O)N(C)Cc2ccccc2)cc1
inactive: [1] 1.75% | [2] -1.65% | [3] 19.4% | [4] -3.95% | [5] 35.1% | [6] 40.2%

CC(C)N(CCCCO)C(C)C
inactive: [1] -0.75% | [2] -0.3% | [3] 14.2% | [4] 0.05% | [5] 2.7% | [6] 3.3%

CC(=O)NNc1ncc(C(=O)/C=C/c2ccccc2C)s1
inactive: [1] 31.1% | [2] 16.1% | [3] 12.5% | [4] 29.1% | [5] 22.3% | [6] 36.6%

CCC(Cl)(c1ccccc1)C(O)C(=O)OC(C)C (stereo not given)
inactive: [1] 8% | [2] 2.65% | [3] 10.8% | [4] -2.35% | [5] -6.3% | [6] 11.8%

Oc1ccccc1CN1CCOCC1 (tested in a mixture with another compound)
inactive: [1] -2.7% | [2] -7.05% | [3] 6.95% | [4] -46.2% | [5] 0.2% | [6] -6.25%

CCOC(=O)c1c[nH]c2c(=O)n(C)c(=O)[nH]c12
inactive: [1] 7.25% | [2] -7.75% | [3] 3.5% | [4] -28.8% | [5] 0.5% | [6] 24.1%

O=C(Nc1ccc(Cl)cc1)OCc1ccco1
inactive: [1] 2.2% | [2] 24.1% | [3] 24.4% | [4] -12.4% | [5] 17.8% | [6] 16.8%

NC(=O)c1cnn(CCO)c1N
inactive: [1] 0.2% | [2] -3.35% | [3] 2.55% | [4] -15.6% | [5] 2.85% | [6] 12.6%

Cc1ccc(SCCN)cc1
inactive: [1] 11.8% | [2] 11.9% | [3] -6.3% | [4] 2.35% | [5] -0.35% | [6] -10.2%

Cc1ccc(Cl)nn1
inactive: [1] 10% | [2] -1.25% | [3] -2.55% | [4] -3.3% | [5] 12.9% | [6] 2.1%
